Sampled rows, rich in hits. Any-hit rate of the full collection: about 3%.
NALP3 yeast inh: inhibitors of NALP3 inflammasome in yeast | Yeast reconstituted NLRP3/ASC/caspase-1, beta-gal luminescence, 24 h | inhibition, % at 10 µM | hit rate 0.39% among 330,000 | AID 2825;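 active = inhibition of 50% or more; inactive = inhibition below 50%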;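 also: plate controls were induced DMSO wells for no effect and uninduced yeast grown without galactose for full effect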
A1 inh: inhibitors of the anti-apoptotic protein A1, read as caspase activation. MEF A1-2A-BIM cells, Caspase-Glo 3/7 luminescence, 3 h; percent of clofoctol response, vehicle zero. caspase activation, % (test concentration not listed). hit rate 0.066% among 330,000. AID 2462;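 active = over half of replicate activation scores above 10%, or exactly half above 10 with the replicate mean above 10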
Mot1-301 SUMO: SUMOylation pathway inhibition by Mot1-301 growth rescue | S. cerevisiae Mot1-301 growth rescue, ATP luminescence, 38.5C; percent above DMSO median, 100 means doubled | growth rescue, % at 18.8 µM | hit rate 1% among 320,000 | AID 2716;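 active = every valid replicate shows activation above 250% relative to neutral control wells; inactive = the rest, any valid replicate at or below 250%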;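 also: OY570 slx delta 5 strain wells were the positive control but not used for scaling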
CHT PAM: allosteric activators of human choline transporter CHT; hit rate 0.49% among 310,000; B-score at 10 µM; Q9GZV3; CHT-expressing cells, membrane potential dye, choline EC20; stronger effect = higher value; LV-AA mutant CHT in HEK293 cells;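 active = initial fluorescence not abnormally high and integrated response B-score, plate-corrected, over 3 SD above library mean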
Target sequence (Q9GZV3 whole entry, looked up): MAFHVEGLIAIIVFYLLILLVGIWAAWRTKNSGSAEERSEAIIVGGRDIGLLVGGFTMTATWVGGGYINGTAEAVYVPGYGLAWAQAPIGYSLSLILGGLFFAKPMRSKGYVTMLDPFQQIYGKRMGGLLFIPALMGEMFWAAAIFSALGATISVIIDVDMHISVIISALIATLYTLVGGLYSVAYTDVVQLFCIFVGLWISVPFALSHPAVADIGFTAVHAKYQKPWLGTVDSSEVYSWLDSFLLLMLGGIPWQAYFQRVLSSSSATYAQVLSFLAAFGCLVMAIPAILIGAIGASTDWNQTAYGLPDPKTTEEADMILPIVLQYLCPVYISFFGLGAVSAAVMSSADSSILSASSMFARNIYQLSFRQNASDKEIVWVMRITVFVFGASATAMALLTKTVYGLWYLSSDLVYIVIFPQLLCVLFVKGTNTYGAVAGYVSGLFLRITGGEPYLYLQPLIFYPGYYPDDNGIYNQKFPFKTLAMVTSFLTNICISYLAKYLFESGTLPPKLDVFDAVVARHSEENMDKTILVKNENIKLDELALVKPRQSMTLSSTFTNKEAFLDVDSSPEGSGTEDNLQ
CHT inh: inhibits the human high affinity choline transporter. Q9GZV3. CHT-expressing cells, membrane potential dye, choline response; stronger effect = lower value. B-score at 10 µM. hit rate 0.86% among 310,000;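 active = B-score over 3 SD under the library average, and starting fluorescence ratio not unusually high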;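 also: choline stimulus applied at its EC90 after an EC20 pre-addition; B-score computed on integrated fluorescence ratio after choline addition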
NALP1 inh: blocks the NALP1 inflammasome reconstituted in yeast; S. cerevisiae NALP1/ASC/caspase-1 growth, X-gal OD620, 72 h; inhibition, % at 10 µM; hit rate 0.61% among 280,000; in the data active = inhibition mostly above about 24%, no sharp cut-off; inactive = mostly below about 32%
CHT block conf: confirmation of human choline transporter CHT inhibitors. shares compounds with CHT inh. CHT-expressing cells, choline membrane potential dye; LV-to-AA substituted CHT, HEK293 cells. CHT activity remaining % of control (stronger effect = lower value), % at 10 µM. hit rate 70% among 2,400. AID 493221;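 active = choline transporter activity left, mean of duplicates at 10 µM, below buffer-only control mean minus 3 SD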;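 also: depolarization triggered by choline at its EC90 following an EC20 pre-addition; 0% = hemicholinium-3 full block and 100% = buffer-only control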
HEK293 MPD ctr: counter-screen for CHT inhibitors: effect in parental HEK293 cells | shares compounds with CHT inh | membrane potential dye, choline response; active = decrease or increase beyond buffer ±3SD | membrane potential ratio readout (active if shifted either direction beyond buffer ±3SD; no single direction) at 10 µM | hit rate 4% among 2,400;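 also: parental cells lack the transporter so any hit is non-specific; ratio is peak minus trough fluorescence over baseline after EC90 choline challenge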
* hit, by the source's call.

Results for CC(Nc1cc(N2CCNCC2)ccc1[N+](=O)[O-])c1ccccc1 (configuration not stated) ?
NALP3 yeast inh: 1; A1 inh: 0; Mot1-301 SUMO: 10; CHT PAM: inactive; CHT inh: -6.4*; NALP1 inh: 20; CHT block conf: 35%*; HEK293 MPD ctr: 2.7*

How did N=c1c(S(=O)(=O)c2ccc(Cl)cc2)cc2c(=O)n3ccccc3nc2n1C1CCCC1 do in these assays?
NALP3 yeast inh: 22; A1 inh: 0; Mot1-301 SUMO: -6; CHT PAM: inactive; CHT inh: inactive; NALP1 inh: 20

Results for Cc1ccc(CSc2nnc(SCC(=O)N/N=C/c3ccc(C(=O)O)cc3)s2)cc1 ?
NALP3 yeast inh: 11; A1 inh: -4; Mot1-301 SUMO: -4; CHT PAM: inactive; CHT inh: -5*; CHT block conf: inactive; HEK293 MPD ctr: inactive

What do the screens show for `CCOC(=O)N/N=C/c1ccc(OCCSc2ccc(Cl)cc2)c(OCC)c1`?
NALP3 yeast inh: 27; A1 inh: 0; Mot1-301 SUMO: 9; CHT PAM: inactive; CHT inh: -5*; NALP1 inh: 20; CHT block conf: inactive; HEK293 MPD ctr: inactive

What do the screens show for `COc1ccccc1CC(=O)Nc1ncc(C)s1`?
NALP3 yeast inh: 23; A1 inh: 2; Mot1-301 SUMO: -24; CHT PAM: inactive; CHT inh: inactive; NALP1 inh: -1

What do the screens show for `O=C(Cn1c2[n+](c3ccc(C(F)(F)F)cc31)CCCCC2)Nc1ccc(Br)cc1`?
NALP3 yeast inh: 6; A1 inh: -1; Mot1-301 SUMO: -12; CHT PAM: inactive; CHT inh: inactive; NALP1 inh: 6

Results for CCCc1ccc2oc(C(=O)N3CCN(C4CCS(=O)(=O)C4)CC3)c(C)c2c1 (configuration not stated) ?
NALP3 yeast inh: 2; A1 inh: 0; Mot1-301 SUMO: 2; CHT PAM: inactive; CHT inh: inactive; NALP1 inh: -6

How did N#C/C(=C(/O)c1ccccc1F)c1nc2cc(C(F)(F)F)ccc2s1 do in these assays?
NALP3 yeast inh: 29; A1 inh: 0; Mot1-301 SUMO: -7; CHT PAM: inactive; CHT inh: -5.5*; NALP1 inh: -30; CHT block conf: 48%*; HEK293 MPD ctr: inactive

Results for Cn1cc(C(=O)N2CCc3ccccc3C2)c(=O)c2cc(S(=O)(=O)N3CCOCC3)ccc21 ?
NALP3 yeast inh: -6; A1 inh: -1; Mot1-301 SUMO: -22; CHT PAM: inactive; CHT inh: -6*; NALP1 inh: 2; CHT block conf: inactive; HEK293 MPD ctr: inactive

What do the screens show for `CN(C(=O)c1ccc(Br)o1)C1(C)CCS(=O)(=O)C1` (configuration not stated)?
NALP3 yeast inh: 2; A1 inh: -2; Mot1-301 SUMO: -2; CHT PAM: inactive; CHT inh: inactive; NALP1 inh: 10

Results for Cc1cc(C)nc(SCC(=O)Nc2ccc(S(=O)(=O)N3CCCCC3)cc2)n1 ?
NALP3 yeast inh: -12; A1 inh: -1; Mot1-301 SUMO: -2; CHT PAM: inactive; CHT inh: inactive; NALP1 inh: 11

What do the screens show for `O=S(Cc1ccccc1)CC(O)(c1ccccc1)c1ccccc1` (configuration not stated)?
NALP3 yeast inh: 11; A1 inh: 0; Mot1-301 SUMO: 17; CHT PAM: inactive; CHT inh: -5.1*; NALP1 inh: 5; CHT block conf: inactive; HEK293 MPD ctr: inactive

How did CN(C)S(=O)(=O)c1ccc(/C(O)=C2/C(=O)C(=O)N(CCCN3CCOCC3)C2c2ccncc2)cc1 (configuration not stated) do in these assays?
NALP3 yeast inh: 6; A1 inh: 2; Mot1-301 SUMO: 13; CHT PAM: inactive; CHT inh: inactive

Results for COc1ccc(C(=O)CSc2[nH]c(=O)cc(C(F)(F)F)c2C#N)cc1 ?
NALP3 yeast inh: 0; A1 inh: 0; Mot1-301 SUMO: 15; CHT PAM: inactive; CHT inh: -14*; NALP1 inh: 23; CHT block conf: 45%*; HEK293 MPD ctr: inactive

Results for CC(=O)c1cccc(N2C(=O)CC(N3CCN(S(=O)(=O)c4ccc(Cl)cc4)CC3)C2=O)c1 (configuration not stated) ?
NALP3 yeast inh: 8; A1 inh: 0; Mot1-301 SUMO: -8

What do the screens show for `CCOc1ccc(Nc2cc(C)nc(-n3nc(C)cc3C)n2)cc1`?
NALP3 yeast inh: 30; A1 inh: 2; Mot1-301 SUMO: -14; CHT PAM: inactive; CHT inh: -6.1*; NALP1 inh: 7; CHT block conf: inactive; HEK293 MPD ctr: inactive

Results for CCCCn1c(Oc2ccc(C(=O)OC)cc2)nc2c1c(=O)n(C)c(=O)n2C ?
NALP3 yeast inh: 17; A1 inh: 0; Mot1-301 SUMO: 8; CHT PAM: inactive; CHT inh: -6.8*; NALP1 inh: 6; CHT block conf: inactive; HEK293 MPD ctr: inactive

How did O=C(c1ccc(O)cc1)c1ccc(Cl)cc1 do in these assays?
NALP3 yeast inh: 4; A1 inh: -1; Mot1-301 SUMO: 31; CHT PAM: inactive; CHT inh: -6*; NALP1 inh: 9; CHT block conf: 50%*; HEK293 MPD ctr: inactive

How did CCOC(=O)N1CCN(C(=O)c2oc3ccc(S(=O)(=O)N4CCCCCC4)cc3c2C)CC1 do in these assays?
NALP3 yeast inh: 10; A1 inh: 1; Mot1-301 SUMO: 13; CHT PAM: inactive; CHT inh: -6.2*; NALP1 inh: 52; CHT block conf: 67%*; HEK293 MPD ctr: inactive

Results for COc1ccc(-c2nc3ccc(C(=O)NCCCN4CCOCC4)cc3nc2-c2ccc(OC)cc2)cc1 ?
NALP3 yeast inh: 5; A1 inh: 0; Mot1-301 SUMO: -13; CHT PAM: inactive; CHT inh: -5.1*; NALP1 inh: 5; CHT block conf: 53%*; HEK293 MPD ctr: inactive

How did O=C(N/N=C/c1sc2ccccc2c1O)c1ccccc1 do in these assays?
NALP3 yeast inh: 20; A1 inh: -2; Mot1-301 SUMO: -7; CHT PAM: inactive; CHT inh: -20*; NALP1 inh: 29; CHT block conf: -81%*; HEK293 MPD ctr: -55*
